ELG1 genotoxic: qHTS screen for small molecules that induce genotoxicity in human embryonic kidney (HEK293T) cells expressing luciferase-tagged ELG1 | Potency, µM (top dose mostly 46 µM), inactives show at the highest dose activity change, positive = activation, usual class: activators | HEK293T ELG1-luciferase reporter, luminescence, 16 h | hit rate 1.3% among 330,000; note: % of control where 0% means no effect; nearly all actives have a fitted effect of over 60% in size
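Genotoxic stress is detected as increased luminescence from luciferase-tagged ELG1 in HEK293T cells, measured with ONE-Glo after a 16 hr treatment at 37 °C.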
SMN2 splice enh: qHTS Assay for Enhancers of SMN2 Splice Variant Expression. HEK293 SMN2-luciferase splicing reporter, luminescence, 30-36 h. Potency, µM (doses to about 46.1 µM), for inactives: at the top dose activity change, positive = activation, usual class: activators. hit rate 2.8% among 210,000; note: % of control where 0% means no effect; nearly all actives have a fitted effect of over 55% in size
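HEK293 cells carry an SMN2 […]–luciferase reporter in which exon 7 inclusion puts luciferase in frame. Cells were plated 10-12 h before compound addition, then incubated 30-36 h at 37C. ONE-Glo luminescence was read; sodium butyrate at 4.5 mM final served as control.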
FLuc counter: qHTS profiling assay for firefly luciferase inhibitor/activator using purifed enzyme and Km concentrations of substrates (counterscreen for miR-21 project) | purified FLuc, Km substrates, luminescence inhibition | Potency, µM (highest dose often 57.5 µM), for the others: at the highest dose activity change, negative = inhibition, usual class: inhibitors | hit rate 6.9% among 360,000 | AID 588342, 2011;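 note: plate controls were vehicle for no effect and reference inhibitor for full effect; nearly all actives have a fitted effect of over 55% in size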
Target sequence (P08659 whole entry, looked up): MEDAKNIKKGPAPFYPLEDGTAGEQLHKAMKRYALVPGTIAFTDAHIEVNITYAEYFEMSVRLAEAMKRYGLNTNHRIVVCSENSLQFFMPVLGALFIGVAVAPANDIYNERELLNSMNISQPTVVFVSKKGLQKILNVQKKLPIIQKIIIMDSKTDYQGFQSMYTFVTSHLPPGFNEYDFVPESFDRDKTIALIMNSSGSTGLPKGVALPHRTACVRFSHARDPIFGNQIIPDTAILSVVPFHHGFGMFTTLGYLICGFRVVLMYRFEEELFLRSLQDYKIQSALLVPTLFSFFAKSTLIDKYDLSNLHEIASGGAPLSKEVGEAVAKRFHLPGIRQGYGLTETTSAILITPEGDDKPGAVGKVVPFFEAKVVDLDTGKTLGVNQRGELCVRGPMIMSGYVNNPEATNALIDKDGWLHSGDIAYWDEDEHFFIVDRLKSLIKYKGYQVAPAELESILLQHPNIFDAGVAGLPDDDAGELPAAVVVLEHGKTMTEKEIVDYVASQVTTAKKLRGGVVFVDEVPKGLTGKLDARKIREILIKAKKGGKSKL
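Biochemical qHTS of compounds, final roughly 60 µM downward over six points, against 10 nM purified firefly luciferase using Km concentrations of substrates (10 uM D-luciferin, 10 uM ATP) in Tris acetate pH 7.5 buffer; luminescence output.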
Rab9 promoter act: qHTS Assay for Rab9 Promoter Activators; Huh7 Rab9 promoter-luciferase reporter, luminescence, 24 h; Potency, µM (doses to about 9.22 µM), inactives show top-dose activation, negative = inhibition, actives largely listed as activators; hit rate 2.8% among 320,000; AID 485297, 2010; note: % of control where 0% means no effect; nearly all actives have a fitted effect of over 60% in size
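Rab9 promoter-driven luciferase in stably transfected Huh7 cells; 1500 cells/well rested 2 h, exposed to compound in DMSO for 24 h at 37 °C, 5% CO2. Luminescence read 10 min after adding luciferase reagent at ambient temperature.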
NPC1 promoter act: qHTS Assay for NPC1 Promoter Activators. Huh7 NPC1 promoter luciferase reporter, 24 h. Potency, µM (titrated, usually from 9.22 µM), for inactives: at the top dose activation, actives largely listed as activators. hit rate 2.4% among 320,000; note: % of control where 0% means no effect; nearly all actives have a fitted effect of over 60% in size
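In 1536-well qHTS, Huh7 cells harboring an NPC1 promoter–luciferase construct received compound for 24 h; activation was quantified by luminescence following luciferase reagent addition.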
KinaseGlo FLuc: Counterscreen for Luciferase (Kinase-Glo TM) Inhibition. hit rate 0.28% among 200,000. Potency, µM (series often up to 38.3 µM), for the others: at the highest dose activity change, negative = inhibition, most hits filed as inhibitors. Kinase-Glo luciferase, ATP luminescence, 8 min. Luciferin 4-monooxygenase (Photuris pensylvanica), Q27757; note: % is set by controls: 0 for no effect and ±100 for the full control effect; nearly all actives have a fitted effect of over 60% in size
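Compounds were added to a substrate mix at pH 7.2 (50 mM imidazole, 10 uM ATP, within the enzyme's linear range), followed by Kinase-Glo detection reagent; luminescence was measured after 8 minutes at ambient temperature.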
Active calls of the source: *; ? = inconclusive; / = not tested or not shown; [ ] = dose if it differs, or a comment. Most compounds without a hit are left out; they make up all but 7.5% or so of the library. Calls come from the whole dose curve; as a rule, active = well fitted curve in the direction sought with a large enough effect; inconclusive = small, poorly fitted or top-dose-only effect, or another doubt; inactive = no such curve, though single readings can be large; an effect the other way counts as inactive or inconclusive. Potency is the fitted concentration of half-maximal effect.

SMILES | ELG1 genotoxic | SMN2 splice enh | FLuc counter | Rab9 promoter act | NPC1 promoter act | KinaseGlo FLuc
CN(C)CCCNS(=O)(=O)c1cc(Cl)ccc1Cl | 18µM* | 11% | 6% | 17% | -1% | -1%
O=C1/C(=C/c2ccc([N+](=O)[O-])cc2)CCc2ccccc21 | 7.3µM* | / | 0.15µM* | ? | 28% | /
NC(=O)c1ccc(NC(=O)COc2cccc3ccccc23)cc1 | -7% | / | 1% | 10% | 0% | /
CCOc1cc(/C=C2/C(=O)NN(c3cccc(Cl)c3)C2=O)ccc1O | -3% | / | 24µM* | 0% | 0% | /
CCOC(=O)C1=NN(C(=O)c2ccc(OC)cc2)C(O)(c2ccc(Cl)cc2)C1 (stereo not given) | -6% | 12% | -14% | -8% | -1% | -2%
O=C(/C=C/c1cccnc1)c1ccccc1O | 8% | / | 17µM* | -1% | -4% | /
Cc1ccc(OCC(=O)Nc2sc3c(c2C#N)CCC3)cc1 | ? | 5% | 4.8µM* | ? | ? | -3%
Cc1ccc2nc(NC(=O)c3ccc(OCC4CCCO4)cc3)sc2c1 (stereo not given) | -6% | -45% | 3µM* | ? | ? | 0%
Cc1cc(Cl)ccc1Oc1ncc(-c2ccc(Cl)cc2)cn1 | -7% | -24% | -16% | -5% | -6% | 0%
COc1ccc(C(=O)NNc2ncnc3c2cnn3-c2ccccc2)cc1 | / | / | -9% | / | / | /
Cc1cccnc1NC(=O)NC(=O)c1ccc(C(C)(C)C)s1 | ? | / | 5.4µM* | 2.2µM* | ? | /
O=C(CSc1nc2ccccc2o1)NCc1ccc2c(c1)OCO2 | 21µM* | ? | ? | 3% | -1% | 7%
CN(C)c1ccc(/C=N/NC(=O)CSc2ccccn2)cc1 | ? | / | 12µM* | ? | 27% | /
CCOc1ccc(S(=O)(=O)N2CCCC(C(=O)NCCN3CCOCC3)C2)cc1Cl (stereo not given) | -1% | / | -1% | 3% | -11% | /
Cc1ccc(-n2nc(C(=O)NC(C)C)c(=O)n(C)c2=O)cc1 | / | / | -1% | / | / | /
Cc1nn2c(-c3ccccn3)ccnc2c1Cl | 0% | -8% | -3% | 11% | -9% | 0%
CCCCC/C=C\C/C=C\C/C=C\C/C=C\CCCCCC(N)=O | / | 5% | / | / | / | 0%
COc1ccc2c(c1)O[C@H](c1ccc3c(c1)OCO3)[C@@H](OC(=O)NCCOc1ccccc1)C2=O | / | 7% | / | / | / | -1%
Cc1ccc(NC(=O)c2ccc(CSc3ccccn3)cc2)c(O)c1 | 0% | / | 24µM* | 11% | 12% | /
CCOc1ccc(CCNC(=O)c2ccc(-n3c(C)cc4c3CCC(C)C4)cc2)cc1OCC (stereo not given) | / | / | 6% | / | / | /
Cc1ccc(N=C2NC(=O)CC(C(=O)Nc3cc(C(F)(F)F)ccc3Cl)S2)cc1 (stereo not given) | / | -8% | 0% | / | / | /
C=CCNC(=S)NNC(=O)c1cc(-c2cccnc2)nc2ccccc12 | 3% | / | 9.5µM* | 6% | 0% | /
Oc1ccc(N=Cc2ccc(-c3cccs3)s2)cc1 | 0% | -34% | 8.5µM* | -1% | -4% | -2%
COc1ccc(NC(=O)CSc2nnnn2-c2ccc(OC)cc2)cc1 | 2% | -3% | 0% | -2% | 8% | -4%
CC(/C=N/N1CCN(c2ccccc2)CC1)=C\c1ccco1 | ? | 14µM* | 2.4µM* | ? | 2µM* | 7.9µM*
SMILES | ELG1 genotoxic | SMN2 splice enh | FLuc counter | Rab9 promoter act | NPC1 promoter act | KinaseGlo FLuc
CC(C)[C@H]1COC(c2cccc([N+](=O)[O-])c2)=N1 | / | / | / | / | / | 4%[39.9 µM]
CCc1ccc(NC(=O)c2cc(C)no2)cc1 | ? | / | 12µM* | ? | ? | /
O=C1c2ccccc2NC(c2ccc(-c3ccc(F)cc3)o2)N1O (stereo not given) | ? | / | ? | 2% | 2.8µM* | /
CCOC(=O)c1sc(=NC(=O)c2ccc(OC)c(OC)c2)n(C)c1C | 11% | -5% | -19% | 11% | 12% | -1%
O=C(Nc1ccc(F)cc1)NC1CCN(Cc2ccccc2)CC1 | -7% | -6% | 4% | -7% | -6% | 2%
O=C(COc1ccccc1C(=O)c1cnn(-c2ccccc2)c1)Nc1ccc2ccccc2c1 | 14% | 13µM* | 1.5µM* | ? | ? | -3%
Cc1cccn2c(=O)c(C(=O)NCCc3ccccc3)cnc12 | / | / | 4.8µM* | / | / | /
COc1cccc(-c2cc3onc(-c4ccccc4)c3c(=O)n2C)c1 | ? | / | 0.85µM* | 0.4µM* | 0.71µM* | /
COc1ccc(-c2noc(N3CCCC(C(=O)Nc4ccc(C(C)=O)cc4)C3)n2)cc1 (stereo not given) | 3% | / | 11µM* | 27% | 23% | /
CCc1noc(C)c1C(=O)N1CCSC1=Nc1cccc(Cl)c1C | -5% | / | 1% | -2% | -1% | /
COc1ccc(N2CC(NC(=O)c3ccc4c(c3)OCO4)CC2=O)cc1OC (stereo not given) | / | / | -5% | / | / | /
CN1CCN(S(=O)(=O)c2ccc(CNC(=O)c3ccccc3)s2)CC1 | -2% | / | 1% | -6% | -4% | /
CCN(CC)S(=O)(=O)c1ccc(NC(=S)NC(=O)CC(C)C)cc1 | -2% | -9% | 0% | 1% | -5% | 0%
CCOc1ccc(NC(=O)CSc2nc(NS(=O)(=O)c3ccc(C)cc3)cc(=O)[nH]2)cc1 | 0% | / | 21µM* | 1% | 0% | /
C=CC(C)N1C(=O)S/C(=C\c2ccc(N3CCOCC3)cc2C)C1=O (stereo not given) | ? | -38% | 11µM* | ? | ? | 1%
C/C=C/C=C\C(=O)Nc1cccc(C2=NOC3(C2)C[C@@H](C(N)=O)N(C(=O)c2cc([N+](=O)[O-])cc([N+](=O)[O-])c2)C3)c1 (stereo not given in full) | 5% | / | 3µM* | -7% | -1% | /
O=C(NCc1nc(-c2ccccc2)no1)c1cccs1 | -1% | -11% | -2% | -4% | 1% | -6%
CCN(CC)S(=O)(=O)c1ccc2c(c1)c(=O)c(C(=O)N1CCN(c3cccc(C)c3)C(C)C1)cn2C (stereo not given) | / | 6% | -3% | / | / | /
CN(C)c1cccc(C(=O)OCC(=O)c2ccc[nH]2)c1 | ? | / | 11µM* | 1.4µM* | 3.2µM* | /
CSc1ccc(/C=N/NC(=O)c2ccc(C)c(C)c2)cc1 | 6% | 11% | 19µM* | -1% | 2% | -6%
Cc1ccc(NC(=O)Cn2c(=O)cnc3ccccc32)cc1S(=O)(=O)N1CCOCC1 | 1% | / | -3% | -6% | 1% | /
O=C(/C=C/c1ccccc1Cl)NC1CCCCC1 | ? | / | 11µM* | 3.5µM* | 2.8µM* | /
Cc1cccc2c1ncc1c(=O)n(-c3ccccc3)[nH]c12 | ? | / | 4.3µM* | 2.2µM* | 3.2µM* | /
Cc1cc(C(=O)CSc2ccc(Cl)cc2)cc(C)c1OC(=S)N(C)C | ? | -9% | 9.5µM* | ? | 2.8µM* | 1%

Source: PubChem BioAssay (National Center for Advancing Translational Sciences (NCATS))
